From PubChem BioAssay (NCATS)
Inconclusive results are not listed. Activity calls are given as the source filed them. Unless noted, the call rests on the fitted dose curve; in most records, active means well fitted curve in either direction with a large enough effect (not every such curve was filed as active); inconclusive means small, poorly fitted or top-dose-only effect, or another doubt; inactive means flat fitted curve, though single readings scatter. Residues, ends and D or L forms follow the SMILES beside them.

What was measured:
[1] = target: Lysosomal acid glucosylceramidase (Homo sapiens) (UniProt P04062); assay: Glucocerebrosidase-p2 (AID 348; in the data active means potency below about 10 µM; further: potency means the concentration at half of the fitted maximal effect); details: purified GBA, blue fluorogenic substrate, 40 min
Summary of the method: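 Compounds titrated from 0.6 nM upwards against 0.2 nM enzyme in pH 5.9 citric acid/KH2PO4, taurocholate, tween-20; blue fluorogenic substrate 80 uM, 40 min room temperature, stopped and read Ex 365/Em 440 for AC50.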

[2] = AP1 Signaling Pathway (AID 357); details: ME-180 AP-1-bla reporter, EGF-induced, beta-lactamase ratio, 5 h; at 7.69 µM (top of the series) unless noted;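 further: ME-180 reporter cells stimulated with EGF at its EC50 level; on the % scale 0 is the no-effect control and ±100 the full control effect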
Summary of the method: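 Beta-lactamase reporter under AP-1 response element, ME-180 background. Stimulus: EC50 EGF. Compound exposure 5 h, 37 °C. Detection: CCF4, 2.5 h RT, 460/530 nm. Values: AC50 from titration.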

[3] = NFAT Signaling Pathway (AID 444); details: Jurkat NFAT-bla M1, carbachol, beta-lactamase ratio, 5 h; at 7.69 µM (top of the series) unless noted;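 further: carbachol stimulus at about its EC50 of 1 µM final; on the % scale 0 is the no-effect control and ±100 the full control effect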
Summary of the method: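 Read-out: CCF4 FRET ratio (460 nm/530 nm) after 1 h RT dye loading, used for %activity and AC50 from titration series. Cells: Jurkat NFAT-β-lactamase/M1 line, treated with compound plus 1 uM carbachol for 5 h, 37 °C.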

[4] = Stat Signaling Pathway (AID 446); details: ME-180 SIE beta-lactamase reporter, IL-6 stimulated, 5 h; at 7.69 µM (top of the series) unless noted;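 further: ME-180 cervical cancer cells given 40 pM IL-6 alongside compound; SIE-controlled beta-lactamase reporter measured as 460/530 nm FRET emission ratio; on the % scale 0 is the no-effect control and ±100 the full control effect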
Summary of the method: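 ME-180 cells carrying a SIE-driven beta-lactamase reporter are stimulated with 40 pM IL-6 for 5 h at 37C in the presence of compound. The 460/530 nm FRET substrate ratio is read after 2.5 h at RT. Data are normalised to 300 pM IL-6 and to 125 nM JAK inhibitor controls.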

[5] = target: Glucocorticoid receptor (Homo sapiens) (UniProt P04150); assay: GR-GFP Redistribution (AID 450;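 active means compounds whose dose series gives a full or clear partial fitted curve of increased nuclear translocation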; further: potency means the concentration at half of the fitted maximal effect); details: U2OS GR-GFP nuclear translocation, laser cytometry, 2 h
[6] = target: Glucocorticoid receptor (Homo sapiens) (UniProt P04150); assay: GR-EFC Redistribution (AID 451; calls by dose curve; further: potency means the concentration at half of the fitted maximal effect); details: CHO-K1 GR-EFC translocation, beta-gal luminescence, 2 h
Summary of the method: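 Translocation of GR-ED fusion to nuclear EA restores b-gal, read by luminescence after 1 h room-temperature detection. Engineered CHO-K1 biosensor cells, 1,000/well, exposed 2 h at 37 C to titrations up to 46 uM final.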

[7] = target: Mitogen-activated protein kinase 10 (Mus musculus) (UniProt Q61831); assay: JNK3 AlphaScreen Assay (AID 530); details: JNK3 lysate, c-Jun phosphorylation; series mostly up to 11.4 µM;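 further: kinase came from lysate of stimulated human HepG2 cells; signal reports phosphorylation of biotinylated GST-cJun 1-79 at Ser73 with 10 µM ATP; on the % scale 0 is the no-effect control and ±100 the full control effect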
Summary of the method: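 Room-temperature AlphaScreen kinase assay; pre-activated HepG2 lysate as JNK3 source, biotin-GST-cJun(1-79) substrate, 10 uM ATP, compound 15 min preincubation.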

[8] = target: 3',5'-cyclic-AMP phosphodiesterase 4B (Homo sapiens) (UniProt Q07343); assay: qHTS Assay for Inhibitors of PDE-IV (AID 607; active means well fitted activation curve with a large enough effect in the main read-out, with a control signal flat, not every such curve was filed as active; further: % of control where 0% means no effect); details: HEK293 ACTOne CNG channel cells, membrane potential fluorescence; series mostly up to 22.9 µM
Summary of the method: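 HEK293 ACTOne cells with CNG channel (1000/well), endogenous PDE4; membrane potential dye, compounds up to 22.9 uM final. Fluorescence Ex 535/Em 590; RO 20-1724 (100 uM final) as reference.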

Sequence of Lysosomal acid glucosylceramidase (Homo sapiens) (P04062 whole entry, looked up): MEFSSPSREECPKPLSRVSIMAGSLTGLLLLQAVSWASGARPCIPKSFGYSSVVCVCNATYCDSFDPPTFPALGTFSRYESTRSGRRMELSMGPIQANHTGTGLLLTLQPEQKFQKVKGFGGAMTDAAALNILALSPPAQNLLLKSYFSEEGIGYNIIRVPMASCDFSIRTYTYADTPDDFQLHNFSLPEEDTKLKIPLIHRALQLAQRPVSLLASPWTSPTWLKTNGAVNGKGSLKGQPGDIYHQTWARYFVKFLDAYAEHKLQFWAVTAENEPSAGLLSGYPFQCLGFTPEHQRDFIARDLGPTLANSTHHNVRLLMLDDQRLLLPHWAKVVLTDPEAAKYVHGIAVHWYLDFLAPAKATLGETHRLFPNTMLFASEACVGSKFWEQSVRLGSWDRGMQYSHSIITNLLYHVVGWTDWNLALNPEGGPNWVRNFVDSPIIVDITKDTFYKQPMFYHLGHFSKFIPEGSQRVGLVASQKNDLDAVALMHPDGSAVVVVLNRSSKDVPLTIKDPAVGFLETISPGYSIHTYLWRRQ
Sequence of 3',5'-cyclic-AMP phosphodiesterase 4B (Homo sapiens) (Q07343 whole entry, looked up): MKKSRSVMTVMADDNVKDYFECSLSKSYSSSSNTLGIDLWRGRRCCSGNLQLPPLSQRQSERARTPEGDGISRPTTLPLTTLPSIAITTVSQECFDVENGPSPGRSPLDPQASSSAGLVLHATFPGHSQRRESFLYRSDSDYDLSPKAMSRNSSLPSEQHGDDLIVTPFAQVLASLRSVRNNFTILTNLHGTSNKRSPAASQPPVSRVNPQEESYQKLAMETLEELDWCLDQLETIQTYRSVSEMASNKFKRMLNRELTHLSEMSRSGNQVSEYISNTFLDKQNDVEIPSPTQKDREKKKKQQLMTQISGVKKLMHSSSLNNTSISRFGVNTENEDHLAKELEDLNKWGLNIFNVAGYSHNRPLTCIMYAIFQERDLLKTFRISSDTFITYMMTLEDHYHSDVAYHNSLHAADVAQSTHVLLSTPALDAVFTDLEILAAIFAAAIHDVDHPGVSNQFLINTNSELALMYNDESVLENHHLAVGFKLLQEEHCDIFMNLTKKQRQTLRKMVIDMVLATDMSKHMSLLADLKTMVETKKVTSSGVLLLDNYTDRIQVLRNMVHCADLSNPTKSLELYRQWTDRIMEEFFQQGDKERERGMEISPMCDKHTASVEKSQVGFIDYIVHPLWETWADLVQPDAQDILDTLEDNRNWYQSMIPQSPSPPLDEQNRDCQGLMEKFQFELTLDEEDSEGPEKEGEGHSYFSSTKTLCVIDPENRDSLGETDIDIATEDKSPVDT
Sequence of Glucocorticoid receptor (Homo sapiens) (P04150 whole entry, looked up, the tested form may be a part): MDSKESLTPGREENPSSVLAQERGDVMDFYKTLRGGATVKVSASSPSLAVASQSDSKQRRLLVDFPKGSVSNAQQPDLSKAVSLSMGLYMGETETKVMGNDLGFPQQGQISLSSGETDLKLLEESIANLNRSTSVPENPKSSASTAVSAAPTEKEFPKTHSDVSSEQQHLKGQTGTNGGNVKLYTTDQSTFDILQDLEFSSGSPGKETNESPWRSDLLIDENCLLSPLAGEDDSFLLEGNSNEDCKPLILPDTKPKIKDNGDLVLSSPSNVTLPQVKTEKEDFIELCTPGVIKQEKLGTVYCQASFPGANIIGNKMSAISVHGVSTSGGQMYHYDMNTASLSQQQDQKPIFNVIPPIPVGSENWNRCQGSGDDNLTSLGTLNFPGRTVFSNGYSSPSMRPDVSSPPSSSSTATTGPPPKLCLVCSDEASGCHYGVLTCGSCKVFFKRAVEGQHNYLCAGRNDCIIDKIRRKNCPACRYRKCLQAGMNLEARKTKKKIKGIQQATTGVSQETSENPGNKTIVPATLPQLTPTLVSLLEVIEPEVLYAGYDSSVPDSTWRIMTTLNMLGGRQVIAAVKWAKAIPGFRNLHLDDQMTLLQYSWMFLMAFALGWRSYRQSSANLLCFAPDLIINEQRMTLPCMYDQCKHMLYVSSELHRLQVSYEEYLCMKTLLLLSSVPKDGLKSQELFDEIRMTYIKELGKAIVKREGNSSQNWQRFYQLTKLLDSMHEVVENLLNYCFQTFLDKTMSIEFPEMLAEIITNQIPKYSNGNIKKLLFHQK

O=C1c2ccccc2C(=O)N1c1ccc(Cc2ccc(N3C(=O)c4ccccc4C3=O)cc2)cc1
inactive: Potency [1] > 11.4 µM | activity change, negative = inhibition [2] -0.978% | activity change, negative = inhibition [3] 8.54% | activity, negative = inhibition [4] -2.37% | Potency [5] > 46 µM | Potency [6] > 9.22 µM | Potency [7] | Potency [8]

CO[C@@H]1/C=C\O[C@]2(C)Oc3c(C)c(O)c4c(O)c(c(CN(C)C)c(O)c4c3C2=O)NC(=O)/C(C)=C\C=C[C@@H](C)[C@@H](O)[C@H](C)[C@@H](O)[C@H](C)[C@H](OC(C)=O)[C@@H]1C
inactive: Potency [1] > 11.4 µM | activity change, negative = inhibition [2] -3.25% | activity change, negative = inhibition [3] 17.6% | activity, negative = inhibition [4] -2.18% | Potency [5] > 46 µM | Potency [6] > 9.22 µM | Potency [7] | Potency [8]

O=C(O)CNC(=O)[C@H]1NC(C(F)(F)F)(C(F)(F)F)OC1(C(F)(F)F)C(F)(F)F
inactive: Potency [1] > 11.4 µM | activity change, negative = inhibition [2] -4.91% | activity change, negative = inhibition [3] 10.9% | activity, negative = inhibition [4] -14.7% | Potency [5] > 46 µM | Potency [6] > 9.22 µM | Potency [7] | Potency [8]

CC(C)=C[C@H]1[C@@H](COC(=O)c2cc3c(cc2Cl)OCO3)C1(C)C
inactive: Potency [1] > 11.4 µM | activity change, negative = inhibition [2] 9.62% | activity change, negative = inhibition [3] 1.43% | activity, negative = inhibition [4] 13.6% | Potency [5] > 46 µM | Potency [6] > 9.22 µM | Potency [7] | Potency [8]

O=C(O)[C@@H]1[C@@H](C(=O)NCc2cccnc2)[C@@H]2C=C[C@@H]1O2
inactive: Potency [1] > 11.4 µM | activity change, negative = inhibition [2] 8.06% | activity change, negative = inhibition [3] 2.31% | activity, negative = inhibition [4] 0.333% | Potency [5] > 46 µM | Potency [6] > 9.22 µM | Potency [7] | Potency [8]

O=C(CSC1=NCCN1)c1ccccc1
inactive: Potency [1] > 11.4 µM | activity change, negative = inhibition [2] -0.79% | activity change, negative = inhibition [3] -8.06% | activity, negative = inhibition [4] -8.19% | Potency [5] > 46 µM | Potency [6] > 9.22 µM | Potency [7] | Potency [8]

O=C(Nc1c[nH]c(=O)[nH]c1=O)Oc1ccccc1
inactive: Potency [1] > 11.4 µM | activity change, negative = inhibition [2] 1.22% | activity change, negative = inhibition [3] 2.28% | activity, negative = inhibition [4] -1.82% | Potency [5] > 46 µM | Potency [6] > 9.22 µM | Potency [7] | Potency [8]

O=C1CCC[C@H]1C(=O)Nc1ccc2ccccc2c1
inactive: Potency [1] > 11.4 µM | activity change, negative = inhibition [2] 7.06% | activity change, negative = inhibition [3] 16.2% | activity, negative = inhibition [4] 8.65% | Potency [5] > 46 µM | Potency [6] > 9.22 µM | Potency [7] | Potency [8]

Cc1cc2cc3c(=O)[nH]c(=O)[nH]c3nc2cc1C
inactive: Potency [1] > 11.4 µM | activity change, negative = inhibition [2] -6.37% | activity change, negative = inhibition [3] 11.7% | activity, negative = inhibition [4] -6.9% | Potency [5] > 46 µM | Potency [6] > 9.22 µM | Potency [7] | Potency [8]

O=C(O)C(Cc1ccccc1)Cc1ccccc1
inactive: Potency [1] > 11.4 µM | activity change, negative = inhibition [2] 8.41% | activity change, negative = inhibition [3] 1.48% | activity, negative = inhibition [4] -8.39% | Potency [5] > 46 µM | Potency [6] > 9.22 µM | Potency [7] | Potency [8]

Cc1ccc2nc(-c3ccc(NC(=O)c4ccc(N)cc4)c(S(=O)(=O)O)c3)sc2c1
inactive: Potency [1] > 11.4 µM | activity change, negative = inhibition [2] -3.73% | activity change, negative = inhibition [3] 12.1% | activity, negative = inhibition [4] -11.4% | Potency [5] > 46 µM | Potency [6] > 9.22 µM | Potency [7] | Potency [8]

NC1(C(=O)NC2(C(=O)O)CCCC2)CCCC1 (HELM PEPTIDE1{[NC1(C(=O)[*:2])CCCC1].[O=C(O)C1(N[*:1])CCCC1]}$$$$V2.0)
inactive: Potency [1] > 11.4 µM | activity change, negative = inhibition [2] 2.4% | activity change, negative = inhibition [3] -2.57% | activity, negative = inhibition [4] 8.97% | Potency [5] > 46 µM | Potency [6] > 9.22 µM | Potency [7] | Potency [8]

C[C@@H](NC(=O)C1(N)CCCC1)C(=O)O (HELM PEPTIDE1{[NC1(C(=O)[*:2])CCCC1].[dA]}$$$$V2.0)
inactive: Potency [1] > 11.4 µM | activity change, negative = inhibition [2] 5.64% | activity change, negative = inhibition [3] 15.7% | activity, negative = inhibition [4] 6.26% | Potency [5] > 46 µM | Potency [6] > 9.22 µM | Potency [7] | Potency [8]

Cc1ccc(S(=O)(=O)OCC(=O)O)cc1
inactive: Potency [1] > 11.4 µM | activity change, negative = inhibition [2] 2.36% | activity change, negative = inhibition [3] 4.54% | activity, negative = inhibition [4] 5.39% | Potency [5] > 46 µM | Potency [6] > 9.22 µM | Potency [7] | Potency [8]

Cc1cc(O)c(C(C)C)cc1CN1CCCCC1
inactive: Potency [1] > 11.4 µM | activity change, negative = inhibition [2] 10.4% | activity change, negative = inhibition [3] -29.6% | activity, negative = inhibition [4] 5.31% | Potency [5] > 46 µM | Potency [6] > 9.22 µM | Potency [7] | Potency [8]

CC(C)C[C@H](N)C(=O)O
inactive: Potency [1] > 11.4 µM | activity change, negative = inhibition [2] 10.7% | activity change, negative = inhibition [3] 1.77% | activity, negative = inhibition [4] 5.12% | Potency [5] > 46 µM | Potency [6] > 9.22 µM | Potency [7] | Potency [8]

O=C(O)C[C@@H](C(=O)O)C1c2ccccc2-c2ccccc21
inactive: Potency [1] > 11.4 µM | activity change, negative = inhibition [2] -0.496% | activity change, negative = inhibition [3] -1.69% | activity, negative = inhibition [4] -5.83% | Potency [5] > 46 µM | Potency [6] > 9.22 µM | Potency [7] | Potency [8]

Nc1nc2nc3c(nc2c(=O)[nH]1)CN(c1ccc(C(=O)O)cc1)C3=O
inactive: Potency [1] > 11.4 µM | activity change, negative = inhibition [2] -9.73% | activity change, negative = inhibition [3] 13.8% | activity, negative = inhibition [4] -8.98% | Potency [5] > 46 µM | Potency [6] > 9.22 µM | Potency [7] | Potency [8]

NS(=O)(=O)c1ccc(NCc2cnc3ccccc3c2)cc1
inactive: Potency [1] > 11.4 µM | activity change, negative = inhibition [2] -2.59% | activity change, negative = inhibition [3] 13.4% | activity, negative = inhibition [4] 0.424% | Potency [5] > 46 µM | Potency [6] > 9.22 µM | Potency [7] | Potency [8]

O=S(=O)(c1ccc2ccccc2c1)N1CCN(S(=O)(=O)c2ccc3ccccc3c2)CC1
inactive: Potency [1] > 11.4 µM | activity change, negative = inhibition [2] -2.95% | activity change, negative = inhibition [3] -5.78% | activity, negative = inhibition [4] 0.106% | Potency [5] > 46 µM | Potency [6] > 9.22 µM | Potency [7] | Potency [8]

N[C@@H](CCCCO)C(=O)O
inactive: Potency [1] > 11.4 µM | activity change, negative = inhibition [2] 4.11% | activity change, negative = inhibition [3] -3.02% | activity, negative = inhibition [4] -3.96% | Potency [5] > 46 µM | Potency [6] > 9.22 µM | Potency [7] | Potency [8]

COc1ccc2c(c1)CCc1c(-c3noc4c3CCc3cc(OC)ccc3-4)noc1-2
inactive: Potency [1] > 11.4 µM | activity change, negative = inhibition [2] -10.7% | activity change, negative = inhibition [3] -3.27% | activity, negative = inhibition [4] 2.75% | Potency [5] > 46 µM | Potency [6] > 9.22 µM | Potency [7] | Potency [8]

CC(C)(SCc1ccccc1)[C@H](N)C(=O)O
inactive: Potency [1] > 11.4 µM | activity change, negative = inhibition [2] 0.115% | activity change, negative = inhibition [3] 12.4% | activity, negative = inhibition [4] 5.95% | Potency [5] > 46 µM | Potency [6] > 9.22 µM | Potency [7] | Potency [8]

COc1cccc(CSCC(=O)O)c1
inactive: Potency [1] > 11.4 µM | activity change, negative = inhibition [2] -5.92% | activity change, negative = inhibition [3] 6.63% | activity, negative = inhibition [4] 6.95% | Potency [5] > 46 µM | Potency [6] > 9.22 µM | Potency [7] | Potency [8]

Cc1ccc(S(=O)(=O)N[C@H](CO)C(=O)O)cc1
inactive: Potency [1] > 11.4 µM | activity change, negative = inhibition [2] 1.84% | activity change, negative = inhibition [3] -20.5% | activity, negative = inhibition [4] 0.571% | Potency [5] > 46 µM | Potency [6] > 9.22 µM | Potency [7] | Potency [8]

[Cu].[NH-][C@H](CC(=O)O)C(=O)O.[NH-][C@H](CC(=O)O)C(=O)O
inactive: Potency [1] > 11.4 µM | activity change, negative = inhibition [2] 5.72% | activity change, negative = inhibition [3] 8.79% | activity, negative = inhibition [4] 13.3% | Potency [5] > 46 µM | Potency [6] > 9.22 µM | Potency [7] | Potency [8]

O=c1oc2ccccc2c(O)c1/C=N/c1nc(-c2ccc(O)c(O)c2)cs1
inactive: Potency [1] > 11.4 µM | activity change, negative = inhibition [2] -3.14% | activity change, negative = inhibition [3] 27.7% | activity, negative = inhibition [4] -11.7% | Potency [5] > 46 µM | Potency [6] > 9.22 µM | Potency [7] | Potency [8]
